Hit rate of the full screen: of about 110,000 compounds, about 610 (0.55%) were called active. Not shown: some 3% with an inconclusive outcome. Calls follow the shape of the dose curve; as a rule, active = well fitted inhibition curve with a large enough effect; inconclusive = small, poorly fitted or top-dose-only effect; inactive = no such curve, though single readings can be large or run the other way. The list comes from a sample in which actives are over-represented; it also holds similar structures and randomly drawn compounds. Where a call stands in place of a potency, no number is given.
Each compound was assayed against Polyunsaturated fatty acid lipoxygenase ALOX15B (Homo sapiens) (UniProt O15296) (assay: qHTS Assay for Inhibitors of 15-hLO-2 (15-human lipoxygenase 2)). Settings: purified 15hLO-2, xylenol orange hydroperoxide absorbance; series mostly up to 0.0915 µM.
Chain of Polyunsaturated fatty acid lipoxygenase ALOX15B (Homo sapiens) (O15296 whole entry, looked up): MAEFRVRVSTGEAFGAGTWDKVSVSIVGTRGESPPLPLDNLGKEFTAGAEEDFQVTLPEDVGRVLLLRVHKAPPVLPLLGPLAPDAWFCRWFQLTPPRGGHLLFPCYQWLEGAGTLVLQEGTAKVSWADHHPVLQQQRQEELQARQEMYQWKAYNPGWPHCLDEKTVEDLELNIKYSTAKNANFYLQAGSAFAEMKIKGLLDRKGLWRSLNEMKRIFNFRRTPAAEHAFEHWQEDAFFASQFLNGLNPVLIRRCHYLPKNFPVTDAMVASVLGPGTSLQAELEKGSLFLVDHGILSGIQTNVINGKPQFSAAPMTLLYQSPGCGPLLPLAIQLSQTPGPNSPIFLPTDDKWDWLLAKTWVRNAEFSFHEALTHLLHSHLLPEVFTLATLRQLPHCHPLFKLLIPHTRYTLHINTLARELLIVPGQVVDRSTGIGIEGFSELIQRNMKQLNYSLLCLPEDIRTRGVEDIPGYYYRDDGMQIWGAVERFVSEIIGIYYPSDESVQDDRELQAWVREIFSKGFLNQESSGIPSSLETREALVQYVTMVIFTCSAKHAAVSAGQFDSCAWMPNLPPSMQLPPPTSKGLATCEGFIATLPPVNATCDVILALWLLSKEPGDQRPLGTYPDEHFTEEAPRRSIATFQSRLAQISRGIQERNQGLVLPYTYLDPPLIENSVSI
Source text: Assay Overview: NIH Molecular Libraries Screening Centers Network [MLSCN] NIH Chemical Genomics Center [NCGC] MLSCN Grant: MH081283-01A1 PI Name: Holman, T.R., University of California, Santa Cruz Human lipoxygenase 15hLO-2 is a member of the closely related lipoxygenase family of enzymes which catalyze the site-specific oxidation of arachidonic acid to various hormone precursor molecules and as such is a candidate for drug development in a variety of disease areas, such as cancer and inflammation. Inhibition of 15hLO-2 activity was screened by utilizing arachidonic acid as a substrate. The extent of hydroperoxide product formation was measured by a secondary chromogenic reaction in which xylenol orange (XO, Sigma-Aldrich, cat. number 39,818-7) reacts with the ferric ions produced from the reaction between the hydroperoxide and ferrous ions. The Fe(III)-XO complex is characterized with red-shifted absorbance at 560 nm. A purified preparation of human 15hLO-2 was supplied by Professor Ted Holman, University of California, Santa Cruz.
Assay Protocol: Buffer: 25 mM Hepes pH 7.5, 0.01% Triton X-100. Reagents/Controls: Buffer in columns 3 and 4 as negative control (no enzyme). Substrate solution: 45 uM arachidonic acid (Sigma-Aldrich, St. Louis, MO) final concentration dispensed throughout the plate. Enzyme: 50 nM 15hLO-2 final concentration in columns 1, 2, 5-48. Column 1 is neutral (100% activity). Column 2 contained pin-transferred titration of NDGA (nordihidroguaiaretic acid, Sigma-Aldrich, N 5023, top concentration 10 mM in DMSO, then 1:2 dilution in duplicate). (Dilution factor: 23 nL into 4 uL.) Chromogenic detection reagent (divalent iron/xylenol orange, Fe-XO): 200 uM xylenol orange plus 300 uM ferrous ammonium sulfate prepared freshly in 50 mM sulfuric acid. Assay Steps: Three uL of enzyme were dispensed to 1536-well Greiner black clear bottom plates. Compounds and controls (23 nL) were transferred via Kalypsys PinTool. The plates were incubated for 15 min at room temperature, and then 1 uL of substrate solution was added to start the reaction. After room temperature incubation for 90 minutes, 4 uL of Fe-XO solution was added to each well followed by a short spin (1000 rpm, 15 sec) and the plates were then incubated for 30 min. The absorbance at 405 and 573 nm were measured using ViewLux (Perkin-Elmer) High-throughput CCD imager and absorbance protocol settings. The 573-to-405 absorbance ratio was used to compute reaction progress.
Also: nearly all actives have a fitted effect of over 60% in size.
Potency is read from the fitted curve at half-maximal effect.

Compound	Potency
CN(C)[C@@H]1C(=O)C(C(N)=O)=C(O)[C@@]2(O)C(=O)C3=C(O)c4c(O)cccc4[C@@](C)(O)C3CC12 (stereo not given in full)	inactive
CC(C)CC(C)Nc1ccc(Nc2ccccc2)cc1 (stereo not given)	1.58 µM (active)
CC(=O)NC(=O)NC(C)Cc1ccccc1 (stereo not given)	inactive
Clc1ccc(C(c2ccc(Cl)cc2)n2cc[n+](C[C@@H](OCc3ccc(Cl)cc3Cl)c3ccc(Cl)cc3Cl)c2)cc1	25.1 µM (active)
COC(=O)c1ccc2[se]c(CC3CCCCC3)c(I)c2c1	inactive
CC(C)(O/N=C(\C(=O)N[C@@H]1C(=O)N2C(C(=O)[O-])=C(C[n+]3ccccc3)CS[C@@H]12)c1csc(N)n1)C(=O)O	inactive
N#CC(C#N)=Cc1cc(O)c(O)c([N+](=O)[O-])c1	inactive
CC(C)(O)c1[se]c2ccccc2c1I	inactive
CCCCCCCCc1[se]c2ccccc2c1Br	inactive
COc1ccccc1-c1[se]c2ccccc2c1I	inactive

Reference: PubChem BioAssay AID881 (National Center for Advancing Translational Sciences (NCATS), 2007)
